Screens (PubChem)
Only some compounds are listed: those with a hit (about 1.1% of all), similar ones and a draw of the others.
NPSR antagonist: qHTS Assay for Antagonists of the Neuropeptide S Receptor: cAMP Signal Transduction | CHO-NPSR cells, cAMP TR-FRET, antagonist mode | AID 1461, 2008 | Potency, µM (series often up to 38.3 µM), without a hit: at the top dose activity change, negative = inhibition, actives largely listed as inhibitors | 220,000 compounds, 1% hits; further: nearly all actives have a fitted effect of over 50% in size
Target sequence (Q6W5P4 whole entry, looked up): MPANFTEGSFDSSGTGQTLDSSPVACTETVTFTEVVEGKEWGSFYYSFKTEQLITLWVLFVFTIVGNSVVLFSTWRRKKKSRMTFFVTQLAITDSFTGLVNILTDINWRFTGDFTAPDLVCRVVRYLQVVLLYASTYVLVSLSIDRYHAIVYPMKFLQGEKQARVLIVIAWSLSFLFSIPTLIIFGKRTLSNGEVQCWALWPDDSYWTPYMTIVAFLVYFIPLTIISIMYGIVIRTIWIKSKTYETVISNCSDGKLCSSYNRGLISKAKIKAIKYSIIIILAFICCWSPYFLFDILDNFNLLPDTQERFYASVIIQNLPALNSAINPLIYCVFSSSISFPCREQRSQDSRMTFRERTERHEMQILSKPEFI
IMPase Li cell: qHTS Assay for Identifying the Cell-Membrane Permeable IMPase Inhibitors: Potentiation with Lithium. CHO-M1 cells, IP1 TR-FRET (IP-One), carbachol + lithium. Potency, µM (titrated, usually from 59.4 µM), inactives show at the top dose activity, negative = IMPase inhibition, actives largely listed as inhibitors. 210,000 compounds, 0.35% hits;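 further: IP1 builds up when IMPase is blocked and the TR-FRET signal falls; plate controls were basal vehicle for no effect and high inhibitor control for full effect; nearly all actives have a fitted effect of over 50% in size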
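CHO-M1, 2000 cells/well, 16–30 h culture; cpd + low Li+, 30 min 37C; lysis with d2-IP1/Eu-anti-IP1 Ab, 10 min RT; TR-FRET 665/620 ratio and 620 channel; AC50 via Hill.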
ERK EGF block: qHTS Assay for Inhibitors of the ERK Signaling Pathway using a Homogeneous Screening Assay; Stimulation with EGF; Potency, µM (top dose mostly 11.5 µM), inactives show at the top dose activity change, negative = inhibition, usual class: inhibitors; HEK293-V1b, EGF-stimulated phospho-ERK AlphaScreen; AID 1454, 2008; 130,000 compounds, 0.41% hits;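 further: plate controls were stimulated vehicle wells for no effect and unstimulated vehicle basal for full effect; nearly all actives have a fitted effect of over 55% in size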
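EGF-stimulated (25 nM, 5 min) phospho-ERK in HEK293 cells stably expressing V1b, cells pretreated 30 min with compound at 37C. Homogeneous AlphaScreen read on lysates.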
Luc counter: Counterscreen for Luciferase (Kinase-Glo TM) Inhibition | Luciferin 4-monooxygenase (Photuris pensylvanica), Q27757 | Kinase-Glo luciferase, ATP luminescence, 8 min | Potency, µM (highest dose often 38.3 µM), for the others: at the top dose activity change, negative = inhibition, most hits filed as inhibitors | 200,000 compounds, 0.28% hits | AID 1379, 2008; further: nearly all actives have a fitted effect of over 60% in size
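Inhibition of Kinase-Glo luciferase light generation was assessed at 10 uM ATP in pH 7.2 imidazole buffer, with luminescence measured after eight minutes at ambient temperature.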
Starred values were filed as active, the others as inactive; ? = inconclusive; . = not tested or not shown; [ ] = remark or other dose. The call rests on the fitted dose curve; in most records, active means well fitted curve in the direction sought with a large enough effect; inconclusive means small, poorly fitted or top-dose-only effect, or another doubt; inactive means no such curve, though single readings can be large; an effect the other way counts as inactive or inconclusive. Unless noted, on the % scale 0 is the no-effect control and ±100 the full control effect; potency means the concentration at half of the fitted maximal effect.

SMILES | NPSR antagonist | IMPase Li cell | ERK EGF block | Luc counter
O=c1c2ccccc2nc(N/N=C/c2c(O)ccc3ccccc23)n1O | -21%[46.1 µM] | 0% | . | -6%
O=C(COc1ccc2ccccc2c1Br)NNC(=O)Nc1ccccc1 | ? | 11µM* | . | 2%
O=C1C(C=Nc2ccc(F)cc2)=C(O)c2ccccc21 | 2% | 10% | 3% | ?
COc1ccc(CC(=O)Nc2cccc(-c3nnc(-c4ccccc4)o3)c2)cc1OC | ? | 42%[38.3 µM] | . | -2%
O=Nc1c(-c2c(O)[nH]c3cc(Br)ccc23)[nH]c2ccccc12 | ? | 34% | 28µM* | -24%
O=C(c1cnccn1)N1CCC2(CCN(Cc3ccccc3)CC2)CC1 | . | 17% | 10% | -2%
COc1ccc(C)c2sc(=NC(=O)c3cccc(N4C(=O)CCC4=O)c3)n(C)c12 | -15% | . | ? | .
COc1ccccc1NS(=O)(=O)c1ccc(N/N=C/c2c(C)nn(-c3ccccc3)c2N2CCCC2)c([N+](=O)[O-])c1 | -12% | 10% | 13µM* | -8%
CCN(CC)CCCN1C(=O)C(O)=C(C(=O)c2cc3ccccc3o2)C1c1ccccn1 (centres undefined) | ? | 13µM* | . | -7%
CC(C)(C)c1ccc(CN2N=Nc3ccccc3S2(=O)=O)cc1 | 10µM* | 25%[38.3 µM] | . | -2%
O=C(Nc1nc(-c2ccccc2)c(-c2ccccc2)s1)c1ccc(S(=O)(=O)N2CCCC2)cc1 | 2%[46.1 µM] | 7% | . | 3%
CC(C)c1c(O)ccc2c1CCC1[C@@](C)(CO)CCC[C@@]21C (some centres undefined) | . | 17% | 12% | -3%
CC(C)C[C@@H](CC(=O)N[C@@H](CCCN)CC(=O)N[C@@H]1CCCC[C@H]1C(=O)N[C@H](CC(=O)N[C@@H](CCC(=O)O)CC(=O)O)Cc1c[nH]c2ccccc12)NC(=O)[C@@H]1CCCC[C@H]1N | . | 1% | -6% | 5%
Cc1nn(-c2ccccc2)c(Cl)c1/C=C1\C(=O)N(C)C(=S)N1C | -25% | 22% | -1% | 1%
CCOc1nc(Nc2ccc(OC)cc2)nc(OCC)n1 | 8%[46.1 µM] | 19%[38.3 µM] | . | 20%
CCC(=O)O[C@@]1(C(=O)CCl)C(C)CC2C3CCC4=CC(=O)C=C[C@@]4(C)[C@]3(F)C(O)C[C@]21C (some centres undefined) | . | -1% | 10% | -3%
Cc1ccc(-n2c(=S)[nH]c3sc4c(c3c2=O)CCC4)cc1 | 7.9µM* | 11µM* | 2% | 3%
CC1CCCCN1S(=O)(=O)c1ccc(C(=O)Nc2sccc2C(N)=O)cc1 (centres undefined) | 1.6µM* | 32%[38.3 µM] | . | -8%
O=c1c2ccccc2nc(N/N=C/c2ccc(O)cc2)n1O | -10%[46.1 µM] | 5% | . | 11µM*
COCC(=O)N1CCc2nc(-c3ccccc3)c3c(c2C1)CO[C@@H](C)C3 | . | 6% | . | -1%[7.66 µM]
CCOCC(=O)Nc1cc(C(=O)Nc2cc(C)cc(C)c2)ccc1Cl | -4% | 0% | -21% | 11µM*
COc1ccc(C(=O)OCc2cc3cccc(C)c3[nH]c2=O)cc1 | -7%[46.1 µM] | 10µM* | 22%[57.5 µM] | 1%
Cc1cc(C(=O)CSc2nc3ccccc3[nH]2)c(C)n1Cc1ccco1 | 12% | 6% | 18µM* | -1%
CN=c1scc(-c2ccccc2F)n1/N=C/c1ccc[nH]1 | 11% | 7% | -3% | 11µM*
O=C(Nc1ccccc1C(=O)N/N=C/c1ccco1)c1ccc(Cl)cc1 | -16% | 4% | 10% | 13µM*
SMILES | NPSR antagonist | IMPase Li cell | ERK EGF block | Luc counter
Cc1ncc(CSc2ccccc2N)c(CO)c1O | . | 4% | . | -3%[7.66 µM]
C[C@@](Cc1ccccc1)(NC(=O)CN)c1ccccc1 | . | -4% | 0% | 3%
c1ccc(-c2noc(-c3ccc4c(c3)OCO4)n2)cc1 | -9% | -3% | -1% | 10µM*
Brc1ccc(-c2nc3ccccc3s2)s1 | 13µM* | 11µM* | . | -29%
O=C(Nc1nc2ccc(F)cc2s1)c1ccccn1 | -41% | 2% | 6% | 11µM*
Cc1[nH]c(C)c(CN(C)C)c1CN(C)C | . | -12% | . | -12%[7.66 µM]
FC(F)(F)C(Oc1nc(NC2CCCCC2)nc(N2CCOCC2)n1)C(F)(F)F | 10µM* | 4%[38.3 µM] | . | 1%
O=[N+]([O-])c1cc(N(CCO)CCO)ccc1NCCO | . | 81% | . | .
Cc1ccc(CSC(N)=Nc2ccccc2)cc1C | . | -1% | . | -3%[7.66 µM]
CC1=NN(c2ccccc2)C(=O)/C1=C/C=C/c1ccc(N(C)C)cc1 | -55% | 67% | 7.1µM* | 13µM*
O=C(NCC1CCCO1)c1csc(Nc2cccc3ccccc23)n1 (centres undefined) | -11% | 11% | 1% | 13µM*
O=C(Nc1ccccc1C(=O)N/N=C/c1ccco1)c1ccc(F)cc1 | -6% | 1% | -14% | 7.1µM*
NC(=O)CS(=O)C[C@H](N)C(=O)O (some centres undefined) | . | 2% | . | -3%[7.66 µM]
CC(C)(C)c1ccc(NS(=O)(=O)c2ccc(N)cc2)cc1 | 25% | -7% | 9%[57.5 µM] | -4%[7.66 µM]
Cc1nc(Nc2nc3ccccc3o2)nc(C)c1C | 18% | 3% | -3% | 11µM*
CN(C)c1ccc(-c2cncnc2Nc2ccc(F)cc2)cc1 | . | 20% | . | .
CC(=O)NCCNc1ncnc2ccc(-c3ccc4c(c3)OCO4)cc12 | . | -6% | . | .
CC(C)c1nc(CN(C)C(=O)N[C@H](C(=O)N[C@@H](Cc2ccccc2)C[C@H](O)[C@H](Cc2ccccc2)NC(=O)OCc2cncs2)C(C)C)cs1 | 13µM* | 10% | ? | 2%[39.9 µM]
Cn1c(O)c(N=N/C(=N/c2ccccn2)c2ccccn2)c2cc(Br)ccc21 | . | . | . | -6%
CN(C)S(=O)(=O)c1cccc2c1C(=O)c1ccccc1C2=O | 5% | -3% | 1% | -7%
Nc1nc(-c2ccccc2)c(N=Nc2ccccc2Cl)s1 | -28% | 15% | 18µM* | -3%
COc1cc2c(cc1NC(=O)Cc1ccc(C)cc1)oc1ccccc12 | -35% | -14% | -10% | 1%
COC1=CC(=O)C(O)=C/C1=C\C=C\c1ccccc1 | . | 33% | ? | -4%
CCCOc1ccc(C(=O)Nc2nc(C)c(Cc3ccc4c(c3)OCO4)s2)cc1 | ? | 10µM* | 1% | 1%
CON | . | 1% | 12% | 1%
SMILES | NPSR antagonist | IMPase Li cell | ERK EGF block | Luc counter
Cc1cc(SCCC(=O)O)nc2c(C)cccc12 | ? | 10µM* | . | 7%
Cc1ccccc1OCC(O)Cn1c(=N)n(Cc2ccccc2)c2ccccc21 (centres undefined) | 10µM* | . | 32µM* | .
Nc1nc(CCl)nc(Nc2ccccc2)n1 | -11% | -9% | -4%[57.5 µM] | .
O=C(COc1ccc(Cl)cc1Cl)NC(=S)Nc1ccc(CN2CCOCC2)cc1 | -2% | . | 20µM* | .
CCCCNc1c2c(nc3c(-c4ccccc4)c(C)nn13)CCC2 | 10µM* | -5%[38.3 µM] | . | 1%
COc1cc2c(C=O)c3c4c(cc(OC)c(OC)c4c2cc1OC)CCN3C | . | 22% | -4% | -1%
